# In the library only some 19% were active in any assay of this set; here they are far more common.
# DT40 TDP1 no CPT: qHTS for Inhibitors of human tyrosyl-DNA phosphodiesterase 1 (TDP1): qHTS in cells in absence of CPT; AID 686978, 2013; actives 15% (n = 420,000); Potency, µM (titrated, usually from 46.2 µM), inactives show top-dose activity change, negative = growth inhibition, most hits filed as inhibitors; DT40 Tdp1-/- hTDP1 cells, no CPT, ATP luminescence, 48 h; also: potency is read from the fitted curve at half-maximal effect; nearly all actives have a fitted effect of over 55% in size
#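 Growth of hTDP1-complemented DT40 Tdp1-knockout cells is measured by ATP luminescence after at least 48 hr compound exposure at 37 °C, with DMSO substituting for the 20 nM CPT used in the parallel screen.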
# HT1080-NT tox: kills 2HG-producing HT-1080-NT fibrosarcoma cells | actives 1.6% (n = 360,000) | HT-1080-NT fibrosarcoma viability, CellTiter-Glo ATP luminescence, 48 h | Potency, µM (top dose mostly 46.1 µM), for the others: top-dose activity, negative = less viability, usual class: cytotoxic;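 also: NT is the 2HG producing partner of a matched IDH1 knockdown line; potency is read from the fitted curve at half-maximal effect; 0% = DMSO-treated cells and -100% = media-only wells without cells; nearly all actives have a fitted effect of over 55% in size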
#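 A 48-hour cytotoxicity screen used HT-1080-NT cells plated 2 hours before compound delivery. ATP-based CellTiter-Glo luminescence measured viability, normalized to DMSO and no-cell controls.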
# TDP1 cell CPT: DT40-hTDP1 cell growth loss with CPT; chicken DT40 Tdp1-/-;hTDP1 cells + 20 nM CPT, ATP luminescence, 48 h; Potency, µM (series often up to 46.2 µM), inactives show at the top dose activity change, negative = growth inhibition, actives largely listed as inhibitors; AID 686979; actives 12% (n = 420,000); also: potency is read from the fitted curve at half-maximal effect; nearly all actives have a fitted effect of over 55% in size
#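 Cell growth measured by CellTiter-Glo luminescence after a minimum 48 h, 37 C compound exposure with 20 nM CPT in Tdp1-knockout DT40 cells stably expressing hTDP1, seeded 400/well; qHTS titration format.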
# IL-1B inflam inh: inflammasome signaling inhibition, IL-1 beta readout | THP-1 LPS/ATP IL-1B secretion, AlphaLISA, 16 h; active compounds read low | activity change, % at 57.5 µM | actives 4.7% (n = 360,000) | AID 743279; in the data active = activity change below about -50%; inconclusive = mostly about -30% to -49%
#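 Secreted IL-1B measured by AlphaLISA bead assay after 16 h compound exposure of THP-1 cells; compounds (final up to 57.5 uM) added 1 h before LPS (250 ng/mL) and ATP (1.25 mM) stimulation; lower signal means less secretion.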
# HT1080 IDH1KD tx: HT-1080 IDH1 knockdown cell toxicity (counter line) | HT-1080 IDH1 knockdown viability, ATP luminescence, 48 h | Potency, µM (series often up to 46.1 µM), without a hit: at the highest dose activity, negative = toxicity, hits mostly cytotoxic | actives 2% (n = 360,000) | AID 686971;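 also: potency is read from the fitted curve at half-maximal effect; 0% = DMSO wells and -100% = cell-free medium wells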
#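 IDH1KD HT-1080 cells, 750/well, RPMI + 5% FBS; compound pinned after 2 h settling; 48 h, 37 °C; CellTiter-Glo luminescence; % activity normalised to DMSO and no-cell wells; curves fitted, classed by r2 and efficacy.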
# An asterisk follows results filed as active; ? = inconclusive; · = no result shown. Unless noted, calls follow the shape of the dose curve; as a rule, active = well fitted curve in the direction sought with a large enough effect; inconclusive = small, poorly fitted or top-dose-only effect, or another doubt; inactive = no such curve, though single readings can be large; an effect the other way counts as inactive or inconclusive. Unless noted, % is scaled to controls: 0 for no effect and ±100 for the full control effect.
SMILES,DT40 TDP1 no CPT,HT1080-NT tox,TDP1 cell CPT,IL-1B inflam inh,HT1080 IDH1KD tx
COc1ccc2nc(NC(=O)CCNS(=O)(=O)c3ccc4c(c3)oc(=O)n4C)sc2c1,?,15%,-27%,21,8%
COc1ccc(CN2CCN(C(=O)Cc3ccccc3)CC2)cc1OC,0%,-3%,-24%,6,0%
COc1cc(CNCCc2c[nH]c3ccccc23)cc(OC)c1OC,?,-4%,?,?,-6%
CN1CCc2cc3c(c4c2C1Cc1ccccc1-4)OCO3 (configuration not stated),-27%,-1%,-4%,-54*,-11%
CC1OC(OC2C=C3CCC4C(CCC5(C)C(c6ccc(=O)oc6)CCC45O)C3(C)CC2)C(O)C(OC2OC(CO)C(O)C(O)C2O)C1O (configuration not stated),0.18µM*,0.21µM*,0.16µM*,-71*,0.18µM*
NCCCP(=O)(O)CC1CCCCC1,-1%,·,12%,·,·
C=CCN1CC[C@]23c4c5ccc(O)c4O[C@H]2/C(=N/NC(=O)c2ccccc2)CC[C@@]3(O)[C@H]1C5,-15%,-5%,-2%,-1,0%
Cc1ccccc1C(=O)Nc1ccc(C(=O)OCc2cc(=O)n3nc(C4CC4)sc3n2)cc1,?,·,21µM*,·,·
CC[C@H]1c2ccccc2[C@@H]2CC[C@H]1N2c1ccccc1,-7%,8%,-4%,26,1%
O=C(NCc1ccccc1)Oc1cccc(Cl)c1,16µM*,-10%,?,0,-3%
Cn1c[n+](C)cc1C(O)c1ccccc1 (configuration not stated),-6%,11%,0%,0,12%
CCCCCOc1ccc(C)cc1CN(CCCl)CCCl,16µM*,-22%,16µM*,·,?
CN1CCN(c2cc3c(nn2)Oc2ccccc2N3C)CC1,?,·,8%,·,·
CCCCCn1c(=O)c(C(=O)Nc2cccc(C)c2)c(O)c2ccccc21,4.6µM*,10%,-10%,0,0%
CCCCC[C@@H]1CCCCC[C@H](O)C[C@H](O)[C@@H](O)/C=C/C(=O)O1,?,-19%,?,0,-2%
Cc1nn(-c2nccs2)c2c1C(=O)CC(C)(C)C2Br (configuration not stated),16µM*,-16%,?,?,-29%
COc1ccc(-c2cnnn2-c2ccc(NC(=O)c3ccc(S(=O)(=O)N(C)C)cc3)cc2)cc1,18µM*,·,21µM*,·,·
CCOC(=O)C1=C(C)N=C2c3ccccc3C(=O)C2C1c1ccc(Cl)cc1 (configuration not stated),?,?,?,-52*,?
O=C(O)CF,-9%,·,-2%,·,·
CN1C2CCC1CC(OC(=O)c1ccc(Cl)cc1)C2 (configuration not stated),?,-12%,?,-8,-2%
COc1ccc(CN2CCN(C(=O)COc3ccccc3)CC2)c(OC)c1,?,·,-25%,·,·
Cc1ccc2scc(N3CCN(C)CC3)c(=O)c2c1,-15%,·,-20%,·,·
COC(=O)C1=C(c2ccc(OC(F)(F)F)cc2)C[C@@H]2CC[C@H]1N2C(=O)N1CCC(C)CC1,5.8µM*,?,6.5µM*,0,?
O=C(Nc1ccccc1)C1=C[C@H](c2ccccc2)C[C@H](OCCCCO)O1,?,-16%,16µM*,-19,-21%
CN1C2CCC1CC(OC(c1ccc(F)cc1)c1ccc(F)cc1)C2 (configuration not stated),7.3µM*,·,6.5µM*,·,·
SMILES,DT40 TDP1 no CPT,HT1080-NT tox,TDP1 cell CPT,IL-1B inflam inh,HT1080 IDH1KD tx
CCOC(=O)c1cnc(N2CC2)nc1N,0.92µM*,-2%,0.46µM*,-8,7%
CN1C(=O)C(O)N=C(c2ccccc2)c2cc(Cl)ccc21 (configuration not stated),1%,·,7%,·,·
COc1ccc(-n2c(/C=C3\C(=O)Nc4ccccc43)nc3ccccc3c2=O)cc1,?,12%,?,-22,1%
c1ccc(CNCCc2c[nH]c3ccccc23)cc1,-29%,-10%,-24%,-10,1%
CC(C)(C)c1ccc(C(=O)NNC(=O)Cc2cccc3ccccc23)cc1,?,-22%,?,-12,?
CN1C(=O)C(=Cc2ccc(N3CCCCCC3)o2)C(=O)N(C)C1=S,23µM*,-2%,?,-26,1%
O=C(NCC1=C(c2ccc3ccccc3c2)C[C@@H]2CC[C@H]1N2Cc1ccco1)c1ccncc1,?,-5%,?,-8,-17%
CC1(C)CC[C@]2(C)CC[C@]3(C)C4C[C@@H]5OO[C@@]6(O5)C(CCCC6(C)C)[C@]4(C)CC[C@@]3(C)C2C1 (some centres not stated),5.2µM*,5%,8.2µM*,5,-8%
O=C1CS[C@@H](c2ccccc2Cl)c2cc(Cl)ccc2N1,?,·,-8%,·,·
COc1cccc(-n2c(=S)[nH]c3ccccc3c2=O)c1,?,-6%,-1%,4,-2%
CCN(CC(=O)Nc1ccccc1C(F)(F)F)C(=O)CCSc1ccc(F)cc1,?,-5%,-24%,-14,0%
CCOc1ccc(C(=O)N2CCC(c3noc(-c4ccc(S(=O)(=O)N5CCCC5)cc4)n3)CC2)cc1,16µM*,·,?,·,·
Cc1ccc(C)c(-n2c(C)nc3ccccc3c2=O)c1,?,?,?,13,7%
O=C(C[C@@H]1C[C@@H]2c3cc(NS(=O)(=O)c4ccc(F)cc4)ccc3O[C@@H]2[C@H](CO)O1)N1CCc2ccccc2C1,-22%,16%,?,-25,-11%
C=C(COC(=O)CCC(=O)O)CC1CC(O)[C@]2(C)OC3CC4OC5C[C@]6(C)O[C@]7(C)CCC8OC9C[C@]%10(C)OC%11C(C)=CC(=O)OC%11CC%10OC9C[C@@H](C)C8OC7CC6O[C@]5(C)C/C=C\C4OC3CC2O1 (some centres not stated),?,-23%,13µM*,-5,-10%
COC(=O)C1=C(c2ccc(Cl)c(C(F)(F)F)c2)C[C@@H]2CC[C@H]1N2C(=O)NCC1CC1,18µM*,-12%,15µM*,-6,-21%
CC(=O)OC1C(O)C2=C3C4(C)C1C(C)(C)C(=O)CC4C3(O)C(OC(C)=O)C1(CC1C)C2=O (configuration not stated),7.3µM*,-3%,5.8µM*,-121*,13%
Cc1c(C)c2ccc(OCC(=O)N3CCC(C(=O)O)(c4ccccc4)CC3)c(C)c2oc1=O,6%,12%,19%,35,14%
CCCCC(=O)OCC(=O)[C@]1(O)Cc2c(O)c3c(c(O)c2[C@@H](O[C@H]2C[C@H](NC(=O)C(F)(F)F)[C@H](O)[C@H](C)O2)C1)C(=O)c1c(OC)cccc1C3=O,1.3µM*,·,1.5µM*,·,·

# Screening data: PubChem BioAssay, National Center for Advancing Translational Sciences (NCATS)
